Laboratory results: the supplement of paper PMC11732987, “Enantioselective OTUD7B fragment discovery through chemoproteomics screening and high-throughput optimisation” (Communications Chemistry, 2025)

Experiments:
Assay in all cases: log2 ratio of Biotin-Ahx-Ub-VS probe labelling (fragment/DMSO); higher = less target engagement (more negative = stronger competition), active = hit call of the paper (q ≤ 0.05, log2 ratio ≤ -1)
Details in all cases: compound concentration: 200 uM; treatment time: 3 h
USP42 = biological target: T1, USP42 (UniProt Q9H9J4)
T1 sequence (whole entry): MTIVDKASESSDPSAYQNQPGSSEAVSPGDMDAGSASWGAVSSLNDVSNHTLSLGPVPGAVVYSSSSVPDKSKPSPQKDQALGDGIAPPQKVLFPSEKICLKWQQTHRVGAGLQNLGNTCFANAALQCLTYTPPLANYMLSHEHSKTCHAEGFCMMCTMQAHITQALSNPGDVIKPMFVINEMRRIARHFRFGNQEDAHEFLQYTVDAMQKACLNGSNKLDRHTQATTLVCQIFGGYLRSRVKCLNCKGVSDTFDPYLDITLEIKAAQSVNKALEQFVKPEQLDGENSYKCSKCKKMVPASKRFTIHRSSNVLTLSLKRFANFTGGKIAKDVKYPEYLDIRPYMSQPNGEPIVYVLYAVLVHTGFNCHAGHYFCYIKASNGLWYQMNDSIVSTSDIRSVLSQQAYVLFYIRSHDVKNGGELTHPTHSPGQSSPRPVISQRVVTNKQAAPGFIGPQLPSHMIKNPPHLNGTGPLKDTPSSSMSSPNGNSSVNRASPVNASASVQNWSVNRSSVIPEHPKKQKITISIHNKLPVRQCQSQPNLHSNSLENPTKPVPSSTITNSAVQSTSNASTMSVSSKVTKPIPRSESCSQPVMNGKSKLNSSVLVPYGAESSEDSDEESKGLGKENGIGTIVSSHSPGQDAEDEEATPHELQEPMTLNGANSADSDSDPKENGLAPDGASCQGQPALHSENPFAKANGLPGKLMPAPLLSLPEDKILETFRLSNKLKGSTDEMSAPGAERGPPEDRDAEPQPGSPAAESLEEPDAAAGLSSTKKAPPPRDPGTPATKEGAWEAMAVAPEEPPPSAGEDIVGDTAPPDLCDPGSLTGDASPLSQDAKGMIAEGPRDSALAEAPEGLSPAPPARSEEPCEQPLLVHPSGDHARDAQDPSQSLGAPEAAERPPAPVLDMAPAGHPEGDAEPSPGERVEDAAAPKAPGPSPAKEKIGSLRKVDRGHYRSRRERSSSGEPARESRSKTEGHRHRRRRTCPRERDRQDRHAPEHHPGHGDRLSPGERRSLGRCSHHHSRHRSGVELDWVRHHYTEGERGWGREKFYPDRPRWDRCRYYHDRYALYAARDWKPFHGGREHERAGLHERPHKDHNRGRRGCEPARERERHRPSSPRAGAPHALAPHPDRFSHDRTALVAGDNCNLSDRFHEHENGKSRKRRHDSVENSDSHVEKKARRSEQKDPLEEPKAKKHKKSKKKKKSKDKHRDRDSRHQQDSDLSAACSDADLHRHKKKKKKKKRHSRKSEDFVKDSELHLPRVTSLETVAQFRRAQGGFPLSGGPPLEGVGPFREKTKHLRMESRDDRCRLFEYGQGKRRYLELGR
How it was run: (§1)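 In triplicate, 495 µg of HEK293T lysate per sample was incubated with fragment at 200 µM or vehicle for 3 h. Biotin-Ahx-Ub-VS was then added to 0.5 µM final for 1 h, and labelled DUBs were captured with NeutrAvidin, digested with LysC and trypsin, and measured by diaPASEF LC-MS/MS. Data are average log2 fragment/vehicle ratios by unpaired t-test from global-median-normalised Spectronaut label-free quantities, restricted to proteins with ≥2 unique peptides.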

USP46 = USP46 (UniProt P62068)
How it was run: as §1

USP47 = biological target: T2, USP47 (UniProt Q96K76)
T2 sequence (whole entry): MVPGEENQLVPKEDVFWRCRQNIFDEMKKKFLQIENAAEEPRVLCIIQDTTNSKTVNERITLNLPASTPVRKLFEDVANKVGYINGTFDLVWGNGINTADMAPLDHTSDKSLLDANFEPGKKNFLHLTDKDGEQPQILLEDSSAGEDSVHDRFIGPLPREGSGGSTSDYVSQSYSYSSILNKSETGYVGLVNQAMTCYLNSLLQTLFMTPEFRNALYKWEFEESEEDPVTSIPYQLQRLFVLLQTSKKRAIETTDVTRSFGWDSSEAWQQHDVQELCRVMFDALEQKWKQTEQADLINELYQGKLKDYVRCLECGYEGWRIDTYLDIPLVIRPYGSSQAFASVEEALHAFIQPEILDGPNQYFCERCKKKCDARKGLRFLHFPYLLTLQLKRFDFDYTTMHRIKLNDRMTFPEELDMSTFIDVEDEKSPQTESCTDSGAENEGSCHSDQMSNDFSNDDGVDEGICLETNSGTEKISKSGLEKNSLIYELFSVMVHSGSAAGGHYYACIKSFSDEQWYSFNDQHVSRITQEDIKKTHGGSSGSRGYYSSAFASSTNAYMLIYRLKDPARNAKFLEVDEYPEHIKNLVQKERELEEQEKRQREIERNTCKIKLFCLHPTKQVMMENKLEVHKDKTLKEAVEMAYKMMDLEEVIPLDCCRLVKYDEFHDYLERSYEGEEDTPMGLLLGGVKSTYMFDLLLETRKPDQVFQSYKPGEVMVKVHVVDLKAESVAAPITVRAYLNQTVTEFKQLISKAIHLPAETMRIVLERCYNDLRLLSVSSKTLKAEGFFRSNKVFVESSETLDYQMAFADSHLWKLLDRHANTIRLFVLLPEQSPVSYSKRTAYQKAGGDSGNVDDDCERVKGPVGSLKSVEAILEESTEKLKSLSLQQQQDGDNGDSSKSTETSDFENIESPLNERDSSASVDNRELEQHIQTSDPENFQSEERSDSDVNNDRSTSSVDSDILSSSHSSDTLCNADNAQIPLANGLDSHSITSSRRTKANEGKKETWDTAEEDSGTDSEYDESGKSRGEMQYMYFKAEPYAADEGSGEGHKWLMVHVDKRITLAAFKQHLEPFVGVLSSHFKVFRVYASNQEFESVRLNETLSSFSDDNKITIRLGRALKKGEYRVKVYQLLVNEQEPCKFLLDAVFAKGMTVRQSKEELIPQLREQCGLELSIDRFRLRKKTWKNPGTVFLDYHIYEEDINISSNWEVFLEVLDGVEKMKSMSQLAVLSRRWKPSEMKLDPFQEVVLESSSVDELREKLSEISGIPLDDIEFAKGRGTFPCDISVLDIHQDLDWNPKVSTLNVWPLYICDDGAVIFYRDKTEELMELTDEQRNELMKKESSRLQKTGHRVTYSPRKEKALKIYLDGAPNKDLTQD
How it was run: as §1

USP48 = biological target: T3, USP48 (UniProt Q86UV5)
T3 sequence (whole entry): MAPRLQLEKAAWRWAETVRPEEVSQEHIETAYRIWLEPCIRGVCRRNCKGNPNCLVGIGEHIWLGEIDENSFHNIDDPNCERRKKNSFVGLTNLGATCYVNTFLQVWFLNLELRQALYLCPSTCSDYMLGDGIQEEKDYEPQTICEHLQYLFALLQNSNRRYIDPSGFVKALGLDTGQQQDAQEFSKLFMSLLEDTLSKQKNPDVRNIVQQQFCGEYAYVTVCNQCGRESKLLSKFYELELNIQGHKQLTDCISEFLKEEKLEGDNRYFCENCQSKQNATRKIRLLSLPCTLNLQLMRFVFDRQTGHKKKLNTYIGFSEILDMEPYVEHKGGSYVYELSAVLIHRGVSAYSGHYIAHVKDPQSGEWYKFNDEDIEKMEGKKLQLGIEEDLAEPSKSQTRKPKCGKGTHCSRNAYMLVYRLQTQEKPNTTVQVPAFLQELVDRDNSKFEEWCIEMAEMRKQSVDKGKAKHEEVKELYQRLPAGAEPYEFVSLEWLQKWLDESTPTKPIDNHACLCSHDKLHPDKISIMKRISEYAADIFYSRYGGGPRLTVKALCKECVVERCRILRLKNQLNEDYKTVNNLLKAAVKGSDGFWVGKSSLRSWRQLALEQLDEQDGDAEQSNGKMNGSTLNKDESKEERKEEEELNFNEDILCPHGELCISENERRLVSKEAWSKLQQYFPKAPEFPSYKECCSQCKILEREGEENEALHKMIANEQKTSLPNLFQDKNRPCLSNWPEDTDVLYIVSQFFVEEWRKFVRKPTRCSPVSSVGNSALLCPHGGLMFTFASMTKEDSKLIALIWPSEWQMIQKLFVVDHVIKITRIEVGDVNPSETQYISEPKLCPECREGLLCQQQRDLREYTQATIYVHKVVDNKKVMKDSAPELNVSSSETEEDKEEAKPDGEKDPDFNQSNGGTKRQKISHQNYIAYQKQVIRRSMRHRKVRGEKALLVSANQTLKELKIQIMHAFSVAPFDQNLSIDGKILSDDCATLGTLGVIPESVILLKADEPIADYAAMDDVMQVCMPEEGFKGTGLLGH
How it was run: as §1

USP5 = biological target: T4, USP5 (UniProt P45974)
T4 sequence (whole entry): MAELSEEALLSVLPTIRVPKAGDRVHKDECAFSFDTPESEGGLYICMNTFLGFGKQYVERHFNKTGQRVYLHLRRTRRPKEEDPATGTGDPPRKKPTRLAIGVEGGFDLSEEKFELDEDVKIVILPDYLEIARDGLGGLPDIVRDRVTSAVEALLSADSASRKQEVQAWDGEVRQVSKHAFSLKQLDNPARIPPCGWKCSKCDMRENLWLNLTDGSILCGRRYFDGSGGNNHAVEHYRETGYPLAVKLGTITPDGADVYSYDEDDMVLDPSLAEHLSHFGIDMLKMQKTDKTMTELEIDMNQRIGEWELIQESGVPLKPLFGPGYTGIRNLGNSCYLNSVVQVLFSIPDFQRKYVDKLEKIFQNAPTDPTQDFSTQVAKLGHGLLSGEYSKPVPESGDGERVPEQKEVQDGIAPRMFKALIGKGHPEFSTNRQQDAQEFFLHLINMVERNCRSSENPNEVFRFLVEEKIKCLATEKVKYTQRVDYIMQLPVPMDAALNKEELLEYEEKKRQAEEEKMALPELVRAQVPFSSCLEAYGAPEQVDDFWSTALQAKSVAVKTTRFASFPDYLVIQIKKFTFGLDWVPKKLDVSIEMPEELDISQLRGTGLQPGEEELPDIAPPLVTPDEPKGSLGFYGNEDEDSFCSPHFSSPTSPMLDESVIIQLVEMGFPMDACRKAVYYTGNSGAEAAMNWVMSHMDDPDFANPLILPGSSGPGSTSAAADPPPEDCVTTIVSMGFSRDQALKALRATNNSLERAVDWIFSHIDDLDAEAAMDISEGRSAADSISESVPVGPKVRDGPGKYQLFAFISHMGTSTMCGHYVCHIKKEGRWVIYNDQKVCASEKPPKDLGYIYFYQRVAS
How it was run: as §1

USP54 = USP54 (UniProt Q70EL1)
How it was run: as §1

USP7 = USP7 (UniProt Q93009)
How it was run: as §1

USP8 = biological target: T5, USP8 (UniProt P40818)
T5 sequence (whole entry): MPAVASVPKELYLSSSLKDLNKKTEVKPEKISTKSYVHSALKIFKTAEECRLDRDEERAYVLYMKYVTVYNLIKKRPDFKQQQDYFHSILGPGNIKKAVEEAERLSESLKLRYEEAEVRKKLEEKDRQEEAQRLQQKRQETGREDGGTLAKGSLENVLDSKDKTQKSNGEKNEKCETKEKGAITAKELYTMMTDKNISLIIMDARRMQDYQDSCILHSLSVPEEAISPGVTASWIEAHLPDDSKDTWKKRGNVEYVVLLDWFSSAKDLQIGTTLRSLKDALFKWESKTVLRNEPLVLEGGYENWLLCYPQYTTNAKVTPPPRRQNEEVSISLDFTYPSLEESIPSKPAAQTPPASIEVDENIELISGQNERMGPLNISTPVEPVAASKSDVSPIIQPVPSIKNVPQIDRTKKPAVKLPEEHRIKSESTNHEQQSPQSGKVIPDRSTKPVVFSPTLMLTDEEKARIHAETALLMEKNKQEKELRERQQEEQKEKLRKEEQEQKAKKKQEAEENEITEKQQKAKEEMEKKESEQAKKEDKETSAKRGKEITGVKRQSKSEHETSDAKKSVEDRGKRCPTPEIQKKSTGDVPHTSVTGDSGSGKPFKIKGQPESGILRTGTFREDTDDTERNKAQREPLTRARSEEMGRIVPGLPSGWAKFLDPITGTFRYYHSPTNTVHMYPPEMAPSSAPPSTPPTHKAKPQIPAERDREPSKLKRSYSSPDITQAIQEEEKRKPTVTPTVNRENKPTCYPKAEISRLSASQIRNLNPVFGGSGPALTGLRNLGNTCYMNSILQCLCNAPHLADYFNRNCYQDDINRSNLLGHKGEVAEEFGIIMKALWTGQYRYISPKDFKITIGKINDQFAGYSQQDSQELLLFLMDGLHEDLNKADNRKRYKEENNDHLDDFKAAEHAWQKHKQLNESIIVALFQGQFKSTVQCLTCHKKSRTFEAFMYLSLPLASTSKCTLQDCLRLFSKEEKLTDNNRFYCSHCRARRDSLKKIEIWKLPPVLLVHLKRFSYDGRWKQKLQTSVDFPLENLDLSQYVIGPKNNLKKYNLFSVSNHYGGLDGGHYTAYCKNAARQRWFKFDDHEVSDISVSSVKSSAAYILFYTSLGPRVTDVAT
How it was run: as §1

Measured: log2 ratio of Biotin-Ahx-Ub-VS probe labelling

USP54, sequence (Q70EL1 whole entry): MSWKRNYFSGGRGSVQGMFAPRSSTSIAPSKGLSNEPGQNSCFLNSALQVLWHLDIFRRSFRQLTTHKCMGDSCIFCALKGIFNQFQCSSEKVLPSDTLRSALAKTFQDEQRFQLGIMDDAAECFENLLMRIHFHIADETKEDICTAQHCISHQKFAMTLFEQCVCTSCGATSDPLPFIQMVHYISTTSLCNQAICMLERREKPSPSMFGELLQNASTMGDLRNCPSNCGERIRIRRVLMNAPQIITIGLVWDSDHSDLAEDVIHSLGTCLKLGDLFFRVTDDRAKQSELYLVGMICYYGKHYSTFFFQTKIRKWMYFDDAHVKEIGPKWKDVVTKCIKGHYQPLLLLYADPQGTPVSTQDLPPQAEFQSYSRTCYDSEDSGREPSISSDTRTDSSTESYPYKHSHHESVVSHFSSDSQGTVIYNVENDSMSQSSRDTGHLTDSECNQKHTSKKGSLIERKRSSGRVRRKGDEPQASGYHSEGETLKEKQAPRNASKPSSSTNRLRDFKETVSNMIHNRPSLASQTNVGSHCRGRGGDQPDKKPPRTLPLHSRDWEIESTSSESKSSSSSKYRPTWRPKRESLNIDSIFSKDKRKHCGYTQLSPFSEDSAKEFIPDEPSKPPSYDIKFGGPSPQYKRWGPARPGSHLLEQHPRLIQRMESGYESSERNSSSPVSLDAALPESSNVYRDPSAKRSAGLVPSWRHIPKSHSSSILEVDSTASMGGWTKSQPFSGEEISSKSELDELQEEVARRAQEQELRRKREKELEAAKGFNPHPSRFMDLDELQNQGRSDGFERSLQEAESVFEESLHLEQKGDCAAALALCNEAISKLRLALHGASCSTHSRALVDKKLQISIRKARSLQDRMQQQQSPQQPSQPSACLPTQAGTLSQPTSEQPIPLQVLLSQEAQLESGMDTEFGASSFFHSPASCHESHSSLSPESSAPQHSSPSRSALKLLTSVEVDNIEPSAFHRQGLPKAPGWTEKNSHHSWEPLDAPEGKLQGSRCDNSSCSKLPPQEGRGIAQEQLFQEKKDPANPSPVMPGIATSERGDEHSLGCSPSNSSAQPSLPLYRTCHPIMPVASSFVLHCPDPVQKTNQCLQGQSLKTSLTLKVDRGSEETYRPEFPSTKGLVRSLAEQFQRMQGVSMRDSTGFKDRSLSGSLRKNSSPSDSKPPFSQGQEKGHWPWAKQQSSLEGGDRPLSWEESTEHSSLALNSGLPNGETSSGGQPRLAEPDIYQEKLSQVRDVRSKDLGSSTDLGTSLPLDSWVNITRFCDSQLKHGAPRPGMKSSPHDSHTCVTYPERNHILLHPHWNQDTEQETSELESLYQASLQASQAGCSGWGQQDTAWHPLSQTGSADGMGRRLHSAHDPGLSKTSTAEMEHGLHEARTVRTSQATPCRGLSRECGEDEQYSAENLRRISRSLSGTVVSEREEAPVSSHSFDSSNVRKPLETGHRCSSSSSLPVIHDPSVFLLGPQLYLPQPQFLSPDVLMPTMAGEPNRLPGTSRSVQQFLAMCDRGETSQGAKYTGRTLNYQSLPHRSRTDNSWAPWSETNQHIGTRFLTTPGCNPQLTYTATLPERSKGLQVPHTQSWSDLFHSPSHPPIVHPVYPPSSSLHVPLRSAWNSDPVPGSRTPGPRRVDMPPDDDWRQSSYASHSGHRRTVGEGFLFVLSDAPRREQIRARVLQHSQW
USP46, sequence (P62068 whole entry): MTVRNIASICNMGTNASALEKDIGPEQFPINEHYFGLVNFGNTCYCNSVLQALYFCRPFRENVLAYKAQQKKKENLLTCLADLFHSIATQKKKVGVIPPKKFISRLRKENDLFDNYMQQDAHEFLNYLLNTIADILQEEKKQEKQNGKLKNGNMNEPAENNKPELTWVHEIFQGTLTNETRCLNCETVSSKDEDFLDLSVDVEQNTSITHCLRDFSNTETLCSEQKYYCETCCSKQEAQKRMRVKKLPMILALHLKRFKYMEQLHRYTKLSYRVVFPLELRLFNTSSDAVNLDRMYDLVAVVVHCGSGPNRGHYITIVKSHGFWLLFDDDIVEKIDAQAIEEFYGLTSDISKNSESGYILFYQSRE
USP7, sequence (Q93009 whole entry, looked up): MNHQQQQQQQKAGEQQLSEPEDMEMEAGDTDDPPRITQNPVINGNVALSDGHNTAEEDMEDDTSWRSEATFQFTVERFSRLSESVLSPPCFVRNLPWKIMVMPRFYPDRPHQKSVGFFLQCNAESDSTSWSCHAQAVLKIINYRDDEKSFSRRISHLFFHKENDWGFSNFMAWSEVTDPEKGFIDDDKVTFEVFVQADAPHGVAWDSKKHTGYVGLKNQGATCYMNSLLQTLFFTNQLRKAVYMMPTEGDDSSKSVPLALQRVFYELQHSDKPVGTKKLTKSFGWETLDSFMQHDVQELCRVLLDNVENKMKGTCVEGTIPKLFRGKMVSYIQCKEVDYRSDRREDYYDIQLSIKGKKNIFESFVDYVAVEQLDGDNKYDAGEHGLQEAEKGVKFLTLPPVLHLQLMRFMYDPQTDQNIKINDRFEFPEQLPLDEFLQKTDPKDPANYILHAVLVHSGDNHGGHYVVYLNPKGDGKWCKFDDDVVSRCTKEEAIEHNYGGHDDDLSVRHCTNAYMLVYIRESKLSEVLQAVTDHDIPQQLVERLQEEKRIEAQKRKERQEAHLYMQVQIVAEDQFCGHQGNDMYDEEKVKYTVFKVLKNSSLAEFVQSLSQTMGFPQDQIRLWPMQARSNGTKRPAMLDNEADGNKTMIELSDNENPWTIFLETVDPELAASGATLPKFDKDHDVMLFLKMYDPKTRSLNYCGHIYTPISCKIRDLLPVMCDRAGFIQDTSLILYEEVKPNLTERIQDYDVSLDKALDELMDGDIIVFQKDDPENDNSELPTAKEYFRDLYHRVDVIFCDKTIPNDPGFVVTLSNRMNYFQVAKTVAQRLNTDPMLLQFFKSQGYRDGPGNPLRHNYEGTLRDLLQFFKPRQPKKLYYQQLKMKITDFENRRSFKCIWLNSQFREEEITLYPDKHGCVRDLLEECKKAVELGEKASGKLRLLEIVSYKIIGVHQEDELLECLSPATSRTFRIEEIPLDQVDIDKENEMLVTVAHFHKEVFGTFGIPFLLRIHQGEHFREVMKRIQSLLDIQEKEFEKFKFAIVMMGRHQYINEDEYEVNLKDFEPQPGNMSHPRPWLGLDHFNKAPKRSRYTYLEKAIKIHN

CN(C)C(=O)c1ccc(CNC(=O)CCl)cc1
inactive: USP42 -0.0843 | USP46 0.181 | USP47 0.119 | USP48 0.0435 | USP5 0.373 | USP54 0.152 | USP7 0.103 | USP8 -0.341
